Measured values: PubChem BioAssay (EPA / NIEHS)
“And” between values parts separate entries of the source, which are not always exact repeats. Equal entries are not always repeated. The source made the active and inactive calls. Rule for the calls: active = hit-call score of the fitted dose curve at least 0.9, where 1 is the maximum; inactive = score below 0.9.

Biological target: Paired box protein Pax-6 (Homo sapiens) (UniProt P26367)
Test: ATG_Pax6_CIS: Attagene CIS-FACTORIAL HepG2 Assay for human Paired Box 6 (PAX6) (AID 2282956)
Conditions: HepG2 CIS-FACTORIAL PAX6 reporter transcription, RNA readout; actives raise or lower the signal
Outline: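 Readout: reporter transcript fluorescence after RT-PCR and capillary electrophoresis. Cells: HepG2, transiently transfected with cis-regulated MRTUs. Exposure 24 h. Gain or loss of signal fitted bidirectionally relative to DMSO.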

Paired box protein Pax-6 (Homo sapiens), sequence (P26367 whole entry, looked up): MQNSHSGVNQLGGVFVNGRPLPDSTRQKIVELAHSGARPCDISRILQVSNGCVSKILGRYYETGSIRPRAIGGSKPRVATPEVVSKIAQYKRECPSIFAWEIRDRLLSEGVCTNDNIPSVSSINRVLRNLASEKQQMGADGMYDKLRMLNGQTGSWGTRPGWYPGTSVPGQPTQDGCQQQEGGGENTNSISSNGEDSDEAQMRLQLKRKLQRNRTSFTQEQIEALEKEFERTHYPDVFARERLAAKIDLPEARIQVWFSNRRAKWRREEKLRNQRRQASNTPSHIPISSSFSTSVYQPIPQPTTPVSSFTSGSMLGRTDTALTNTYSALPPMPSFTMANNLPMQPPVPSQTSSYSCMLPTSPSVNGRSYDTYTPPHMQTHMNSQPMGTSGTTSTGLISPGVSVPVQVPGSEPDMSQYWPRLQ

| Compound | AC50 | outcome |
| --- | --- | --- |
| CCc1nc(N)nc(N)c1-c1ccc(Cl)cc1 | 46 µM (active) |  |
| NC(=Nc1ccccc1)Nc1ccccc1 | 34.6 µM (active) |  |
| Oc1ccc(O)cc1 |  | inactive |
| CCCCCCC(C=O)=Cc1ccccc1 |  | inactive |
| CSc1ccc(Oc2ccc(S(N)(=O)=O)cc2CN(C)C)cc1C |  | inactive |
| CS(=O)(=O)c1ccc([C@@H](C[C@H]2CCC(=O)C2)C(=O)Nc2cnccn2)cc1Cl |  | inactive |
| CN(C)CCCN(C)CCCN(C)C |  | inactive |
| O=C(Oc1ccccc1)c1cccc(C(=O)Oc2ccccc2)c1 |  | inactive |
| COC(=O)CCC(=O)OC |  | inactive |

System: not listed separately
Test: ATG_PXRE_CIS: Attagene CIS-FACTORIAL HepG2 Assay for human Pregnane X Receptor Element (PXRE) (AID 2282957)
Conditions: HepG2 Attagene CIS-FACTORIAL PXRE reporter, mRNA; actives raise or lower the signal
Outline: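 Using HepG2 transfected with multiple reporter transcription units, endogenous factor-driven transcription was scored as reporter mRNA after 24 h exposure.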

| Compound | AC50 | outcome |
| --- | --- | --- |
| COc1ccc(C(=O)Nc2nc3ccccc3c(NCc3ccccc3)c2C#N)cc1 | 0.641 µM (active) |  |
| CN(C)C(=O)NC1(c2ccccc2)CCN(CCC[C@]2(c3ccc(Cl)c(Cl)c3)CCCN(C(=O)c3ccccc3)C2)CC1 | 0.119 µM (active) |  |
| CC(C)COC(=O)CCCCC(=O)OCC(C)C |  | inactive |
| CC(C)c1cccc(C(C)C)c1 |  | inactive |
| Cc1cc(SC2=C(O)C[C@@](CCc3ccc(N)cc3)(C(C)C)OC2=O)c(C(C)(C)C)cc1CO | 1.55 µM (active) |  |
| Oc1ccccc1O |  | inactive |
| O=C1O[C@H]([C@H](O)CO)C(O)=C1O |  | inactive |
| CN(C)C(=O)NC1(c2ccccc2)CCN(CC[C@@]2(c3ccc(F)c(F)c3)CN(C(=O)c3ccccc3)CCO2)CC1 | 2.43 µM (active) |  |
| C=CCCCCCCCCCCCC |  | inactive |
| O=C(NS(=O)(=O)/C=C/c1cccs1)c1ccc(F)cc1Br | 13.7 µM (active) |  |
| CC1(C)C(=O)NC(=O)N1CO |  | inactive |
| CCC(C)N(C)C(=O)c1cc2ccccc2c(-c2ccccc2Cl)n1 (configuration not stated) | 0.135 µM (active) |  |
| CC(C)NCC(O)c1ccc(O)c(O)c1 (configuration not stated) | 52.4 µM (active) |  |
| O=C1CCCCC1 |  | inactive |
| O=C(O)c1[nH]n(-c2ccc(S(=O)(=O)O)cc2)c(=O)c1N=Nc1ccc(S(=O)(=O)O)cc1 | 69.5 µM (active) |  |
| CCCC[C@H]1CN(CC2CCOCC2)C(=O)OC12CCN(C1(C)CCN(C(=O)c3c(C)ncnc3C)CC1)CC2 |  | inactive |
| NC=O |  | inactive |
| CCCCCCCC(=O)OC |  | inactive |
| Cc1ccc(-c2cc(C(F)(F)F)nn2-c2ccc(S(N)(=O)=O)cc2)cc1 | 2.58 µM (active) |  |
| CC(COCC(C)OC(=O)c1ccccc1)OC(=O)c1ccccc1 (configuration not stated) | 35.3 µM (active) |  |
| CCc1nc(N)nc(N)c1-c1ccc(Cl)cc1 |  | inactive |
| NC(=Nc1ccccc1)Nc1ccccc1 |  | inactive |
| Oc1ccc(O)cc1 |  | inactive |
| CCCCCCC(C=O)=Cc1ccccc1 | 25.2 µM (active) and 15.7 µM (active) |  |
| CSc1ccc(Oc2ccc(S(N)(=O)=O)cc2CN(C)C)cc1C | 9.66 µM (active) |  |
| CS(=O)(=O)c1ccc([C@@H](C[C@H]2CCC(=O)C2)C(=O)Nc2cnccn2)cc1Cl |  | inactive |
| CN(C)CCCN(C)CCCN(C)C | 25.6 µM (active) |  |
| O=C(Oc1ccccc1)c1cccc(C(=O)Oc2ccccc2)c1 |  | inactive |
| COC(=O)CCC(=O)OC |  | inactive |

System: not listed separately
Test: ATG_PPRE_CIS: Attagene CIS-FACTORIAL HepG2 Assay for human Peroxisome Proliferator-activated Response Element (PPRE) (AID 2282958)
Conditions: HepG2 PPRE cis-element reporter, Attagene transcription factor profiling; actives raise or lower the signal
Outline: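 Cells are first transfected transiently with the multiplexed reporter library, then dosed for 24 h. Total RNA is reverse-transcribed, amplified, fluorescently end-labeled and HpaI-cut before capillary electrophoresis; activity is fitted bidirectionally against DMSO controls.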

| Compound | AC50 | outcome |
| --- | --- | --- |
| COc1ccc(C(=O)Nc2nc3ccccc3c(NCc3ccccc3)c2C#N)cc1 | 1.68 µM (active) |  |
| CN(C)C(=O)NC1(c2ccccc2)CCN(CCC[C@]2(c3ccc(Cl)c(Cl)c3)CCCN(C(=O)c3ccccc3)C2)CC1 | 4.58 µM (active) |  |
| CC(C)COC(=O)CCCCC(=O)OCC(C)C |  | inactive |
| CC(C)c1cccc(C(C)C)c1 |  | inactive |
| Cc1cc(SC2=C(O)C[C@@](CCc3ccc(N)cc3)(C(C)C)OC2=O)c(C(C)(C)C)cc1CO | 57.6 µM (active) |  |
| Oc1ccccc1O |  | inactive |
| O=C1O[C@H]([C@H](O)CO)C(O)=C1O |  | inactive |
| CN(C)C(=O)NC1(c2ccccc2)CCN(CC[C@@]2(c3ccc(F)c(F)c3)CN(C(=O)c3ccccc3)CCO2)CC1 |  | inactive |
| C=CCCCCCCCCCCCC |  | inactive |
| O=C(NS(=O)(=O)/C=C/c1cccs1)c1ccc(F)cc1Br |  | inactive |
| CC1(C)C(=O)NC(=O)N1CO |  | inactive |
| CCC(C)N(C)C(=O)c1cc2ccccc2c(-c2ccccc2Cl)n1 (configuration not stated) | 106 µM (active) |  |
| CC(C)NCC(O)c1ccc(O)c(O)c1 (configuration not stated) |  | inactive |
| O=C1CCCCC1 |  | inactive |
| O=C(O)c1[nH]n(-c2ccc(S(=O)(=O)O)cc2)c(=O)c1N=Nc1ccc(S(=O)(=O)O)cc1 |  | inactive |
| CCCC[C@H]1CN(CC2CCOCC2)C(=O)OC12CCN(C1(C)CCN(C(=O)c3c(C)ncnc3C)CC1)CC2 |  | inactive |
| NC=O |  | inactive |
| CCCCCCCC(=O)OC |  | inactive |
| Cc1ccc(-c2cc(C(F)(F)F)nn2-c2ccc(S(N)(=O)=O)cc2)cc1 |  | inactive |
| CC(COCC(C)OC(=O)c1ccccc1)OC(=O)c1ccccc1 (configuration not stated) |  | inactive |
| CCc1nc(N)nc(N)c1-c1ccc(Cl)cc1 | 26.8 µM (active) |  |
| NC(=Nc1ccccc1)Nc1ccccc1 |  | inactive |
| Oc1ccc(O)cc1 | 62.5 µM (active) |  |
| CCCCCCC(C=O)=Cc1ccccc1 | 4.87 µM (active) and 6.4 µM (active) |  |
| CSc1ccc(Oc2ccc(S(N)(=O)=O)cc2CN(C)C)cc1C |  | inactive |
| CS(=O)(=O)c1ccc([C@@H](C[C@H]2CCC(=O)C2)C(=O)Nc2cnccn2)cc1Cl |  | inactive |
| CN(C)CCCN(C)CCCN(C)C |  | inactive |
| O=C(Oc1ccccc1)c1cccc(C(=O)Oc2ccccc2)c1 | 104 µM (active) |  |
| COC(=O)CCC(=O)OC |  | inactive |
